# Results as given in the supplement of paper PMC8728848.
# Only a selection was taken, and the strongest signals are over-represented in it overall.
# B1: HFR-3 (Triticum aestivum) (protein)
# chain: MKGLLLCALALAFAAVTTHAQLQSCPTRCGKQADGMECPNNLCCSKDGYCGLGVDYCSAGAGCQSGACYDNKICGAQANGTLCRNNHCCSSGGRCGYGREYCSNGCQGGPCWADLKCGHLDNGKLCPNNLCCSQYGYCGLGPEFCGTGCQNGACSTDKPCGNKANGAPCTNNYCCSQYGSCGLGKDYCGTGCQNGACN
# Key:
# Assay in all cases: glycan array binding signal (z-score within array); higher = stronger binding
# Details in all cases: glycan notation: IUPAC condensed, linker removed
# [1] = biological target: Fuc(a1-2)Gal(b1-3)GalNAc(b1-3)Gal
# Method in brief: (§1)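 From the Consortium for Functional Glycomics database, 3228 arrays were curated, keeping only those whose protein sequence was available. Binding is given as a within-array Z-score averaged across arrays sharing a protein sequence and across linkers. Negative Z-scores can be read as non-binding.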
# [2] = biological target: Fuc(a1-2)Gal(b1-3)[Fuc(a1-4)]GlcNAc(b1-3)[Fuc(a1-3)[Gal(b1-4)]GlcNAc(b1-6)]Gal(b1-4)Glc
# Method in brief: as §1
# [3] = biological target: Fuc(a1-2)[GalNAc(a1-3)]Gal(b1-3)GalNAc(b1-3)Gal(a1-4)Gal(b1-4)Glc
# Method in brief: as §1
# [4] = biological target: Fuc(a1-2)[GalNAc(a1-3)]Gal(b1-4)[Fuc(a1-3)]GlcNAc
# Method in brief: as §1
# [5] = biological target: Fuc(a1-3)[Gal(b1-4)]Glc6S
# Method in brief: as §1
# [6] = biological target: Fuc(a1-3)[Gal(b1-4)]GlcNAc(b1-6)GalNAc
# Method in brief: as §1
# [7] = biological target: Gal(a1-3)Gal(b1-3)GlcNAc(b1-6)GalNAc
# Method in brief: as §1
# Gal(a1-3)Gal(b1-4)GlcNAc = biological target: Gal(a1-3)Gal(b1-4)GlcNAc
# Method in brief: as §1
# [8] = biological target: Gal(a1-3)Gal(b1-4)[Fuc(a1-3)]GlcNAc
# Method in brief: as §1
# Gal(a1-3)GalNAc = biological target: Gal(a1-3)GalNAc
# Method in brief: as §1
# [9] = biological target: Gal(a1-3)[Gal(a1-4)]Gal(b1-4)GlcNAc
# Method in brief: as §1
# Gal(a1-4)Gal(b1-4)Glc = biological target: Gal(a1-4)Gal(b1-4)Glc
# Method in brief: as §1
# Gal(b1-3)Gal = biological target: Gal(b1-3)Gal
# Method in brief: as §1
# Gal(b1-3)GalNAc(b1-3)Gal = biological target: Gal(b1-3)GalNAc(b1-3)Gal
# Method in brief: as §1
# [10] = biological target: Gal(b1-3)GalNAc(b1-4)Gal(b1-4)Glc
# Method in brief: as §1
# [11] = biological target: Gal(b1-3)GlcNAc(b1-2)Man(a1-3)[Gal(b1-3)GlcNAc(b1-2)Man(a1-6)]Man(b1-4)GlcNAc(b1-4)[Fuc(a1-6)]GlcNAc
# Method in brief: as §1
# [12] = biological target: Gal(b1-3)[GlcNAc(b1-6)]GalNAc
# Method in brief: as §1
# Gal(b1-4)GlcNAc = biological target: Gal(b1-4)GlcNAc
# Method in brief: as §1
# [13] = biological target: Gal(b1-4)GlcNAc(b1-2)Man(a1-3)[Gal(b1-4)GlcNAc(b1-2)Man(a1-6)][Gal(b1-4)GlcNAc(b1-4)]Man(b1-4)GlcNAc(b1-4)[Fuc(a1-6)]GlcNAc
# Method in brief: as §1
# [14] = biological target: Gal(b1-4)GlcNAc(b1-2)Man(a1-6)Man(b1-4)GlcNAc(b1-4)GlcNAc
# Method in brief: as §1
# [15] = biological target: Gal(b1-4)GlcNAc(b1-2)[Gal(b1-4)GlcNAc(b1-6)]Man(a1-6)[GlcNAc(b1-4)][Gal(b1-4)GlcNAc(b1-2)Man(a1-3)]Man(b1-4)GlcNAc(b1-4)GlcNAc
# Method in brief: as §1
# [16] = biological target: Gal(b1-4)GlcNAc(b1-3)Gal(b1-4)GlcNAc(b1-3)Gal(b1-4)GlcNAc(b1-2)[Gal(b1-4)GlcNAc(b1-3)Gal(b1-4)GlcNAc(b1-3)Gal(b1-4)GlcNAc(b1-6)]Man(a1-6)[Gal(b1-4)GlcNAc(b1-3)Gal(b1-4)GlcNAc(b1-3)Gal(b1-4)GlcNAc(b1-2)Man(a1-3)]Man(b1-4)GlcNAc(b1-4)[Fuc(a1-6)]GlcNAc
# Method in brief: as §1
# [17] = biological target: Gal(b1-4)GlcNAc(b1-3)[GlcNAc(b1-6)]Gal(b1-4)GlcNAc
# Method in brief: as §1
# Gal3S(b1-3)GalNAc = biological target: Gal3S(b1-3)GalNAc
# Method in brief: as §1
# [18] = biological target: Gal3S(b1-4)[Fuc(a1-3)]Glc6S
# Method in brief: as §1
# Gal4S6S(b1-4)GlcNAc = biological target: Gal4S6S(b1-4)GlcNAc
# Method in brief: as §1
# GalNAc(b1-3)Gal = biological target: GalNAc(b1-3)Gal
# Method in brief: as §1
# GalNAc(b1-4)GlcNAc = biological target: GalNAc(b1-4)GlcNAc
# Method in brief: as §1
# [19] = biological target: GalNAc(b1-4)GlcNAc(b1-2)Man(a1-3)[GalNAc(b1-4)GlcNAc(b1-2)Man(a1-6)]Man(b1-4)GlcNAc(b1-4)GlcNAc
# Method in brief: as §1
binder,measurement,setting,value
B1,glycan array binding signal (z-score),[1],-0.52
same,glycan array binding signal (z-score),[2],-0.893
same,glycan array binding signal (z-score),[3],-1.32
same,glycan array binding signal (z-score),[4],-0.585
same,glycan array binding signal (z-score),[5],-1.23
same,glycan array binding signal (z-score),[6],-1.31
same,glycan array binding signal (z-score),[7],-0.577
same,glycan array binding signal (z-score),Gal(a1-3)Gal(b1-4)GlcNAc,0.079
same,glycan array binding signal (z-score),[8],-0.409
same,glycan array binding signal (z-score),Gal(a1-3)GalNAc,2.1
same,glycan array binding signal (z-score),[9],1.2
same,glycan array binding signal (z-score),Gal(a1-4)Gal(b1-4)Glc,2.12
same,glycan array binding signal (z-score),Gal(b1-3)Gal,-0.289
same,glycan array binding signal (z-score),Gal(b1-3)GalNAc(b1-3)Gal,-0.312
same,glycan array binding signal (z-score),[10],2.24
same,glycan array binding signal (z-score),[11],0.089
same,glycan array binding signal (z-score),[12],-0.111
same,glycan array binding signal (z-score),Gal(b1-4)GlcNAc,-0.853
same,glycan array binding signal (z-score),[13],-0.212
same,glycan array binding signal (z-score),[14],-0.488
same,glycan array binding signal (z-score),[15],1.51
same,glycan array binding signal (z-score),[16],2.51
same,glycan array binding signal (z-score),[17],-0.381
same,glycan array binding signal (z-score),Gal3S(b1-3)GalNAc,1.67
same,glycan array binding signal (z-score),[18],6.1
same,glycan array binding signal (z-score),Gal4S6S(b1-4)GlcNAc,0.828
same,glycan array binding signal (z-score),GalNAc(b1-3)Gal,1.25
same,glycan array binding signal (z-score),GalNAc(b1-4)GlcNAc,2.48
same,glycan array binding signal (z-score),[19],0.738
